# Rows were chosen to be rich in hits. Some 8.8% of all compounds tested hit in one or more screens of this group.
# KB-V1 cytotox – qHTS assay for MDR1-selective chemotherapeutics: Primary screen using the drug-selected MDR subline cells KB-V1. actives 3.4% (n = 400,000). Potency, µM (doses to about 46.1 µM), hits mostly cytotoxic. AID 1347076, 2019. KB-V1 MDR cells viability, CellTiter-Glo, 72 h; note: nearly all actives have a fitted effect of over 60% in size
#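 Cells of the MDR subline KB-V1 are plated, dosed with compound at multiple concentrations, and incubated 72 h at 37 degrees C; CellTiter-Glo is then added and luminescence read after 10 min.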
# IL-1B inflam inh – qHTS for Inhibitors of Inflammasome Signaling: IL-1-beta AlphaLISA Primary Screen | THP-1 LPS/ATP IL-1B secretion, AlphaLISA, 16 h; active compounds read low | activity change, % at 57.5 µM | actives 4.7% (n = 360,000); in the data active = activity change below about -50%; inconclusive = mostly about -30% to -49%
#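 Secreted IL-1B measured by AlphaLISA bead assay after 16 h compound exposure of THP-1 cells; compounds (final up to 57.5 uM) added 1 h before LPS (250 ng/mL) and ATP (1.25 mM) stimulation; lower signal means less secretion.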
# HT1080-NT tox – qHTS for induction of synthetic lethality in tumor cells producing 2HG: qHTS for the HT-1080-NT fibrosarcoma cell line; actives 1.6% (n = 360,000); HT-1080-NT fibrosarcoma viability, CellTiter-Glo ATP luminescence, 48 h; Potency, µM (titrated, usually from 46.1 µM), hits mostly cytotoxic;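 note: NT is the 2HG producing partner of a matched IDH1 knockdown line; nearly all actives have a fitted effect of over 55% in size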
#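 Luminescent CellTiter-Glo readout after 48 hours of compound exposure at 37 degrees C defined viability of HT-1080-NT cells. Activity was normalized to DMSO wells and cell-free media wells; concentration-response curves were fitted and assigned curve classes.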
# KB-3-1 cytotox – qHTS assay for MDR1-selective chemotherapeutics: Primary screen using the parental adenocarcinoma cell KB-3-1 | actives 1.4% (n = 400,000) | Potency, µM (titrated, usually from 46.1 µM), usual class: cytotoxic | KB-3-1 viability, CellTiter-Glo ATP luminescence, 72 h; note: nearly all actives have a fitted effect of over 60% in size
#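 Parental KB-3-1 viability, qHTS format: 72 h compound exposure, 37 °C; CellTiter-Glo; media-only wells and DMSO plates as controls; concentration-effect fits on corrected data.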
# HT1080 IDH1KD tx – qHTS for induction of synthetic lethality in tumor cells producing 2HG: qHTS for the HT-1080-IDH1KD cell line; HT-1080 IDH1 knockdown viability, ATP luminescence, 48 h; actives 2% (n = 360,000); Potency, µM (top dose mostly 46.1 µM), most hits filed as cytotoxic
#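 Luminescent ATP read-out (CellTiter-Glo, 10 min at room temperature) after 48 h compound exposure at 37 °C gave viability of IDH1-knockdown HT-1080 cells. Activity was normalised to DMSO and cell-free wells, then fitted as concentration-response curves.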
# Numbers stand for hits; n = inactive; u = inconclusive; x = no result given; ! = a repeat was not active. Unless noted, calls come from the whole dose curve; as a rule, active = well fitted curve in the direction sought with a large enough effect; inconclusive = small, poorly fitted or top-dose-only effect, or another doubt; inactive = no such curve, though single readings can be large; an effect the other way counts as inactive or inconclusive.
SMILES,KB-V1 cytotox,IL-1B inflam inh,HT1080-NT tox,KB-3-1 cytotox,HT1080 IDH1KD tx
CCCOc1ccc2c(c1)C(=NN=C(N)N)c1cc(OCCC)ccc1-2,u,-97,u,u,u
Cn1cc(CN2CCC(n3nccc3NC(=O)c3ccccc3Cl)CC2)c2ccccc21,n,-82.4,u,n,u
COCCNC(=O)c1cc(-c2ccc(-c3ccccc3)cc2)nc2ccccc12,n,-65.6,u,20.6µM,u
O=C(CCS(=O)(=O)c1ccc(Cl)cc1)Nc1cccc(S(=O)(=O)N2CCCCCC2)c1,21µM,n,n,n,n
O=C(COc1ccccc1)NCC(c1ccco1)N1CCN(c2ccc(F)cc2)CC1 (configuration not stated),n,-54,n,n,n
Cc1[nH]c2ccc(F)cc2c1CCN(Cc1ccncc1)C(=S)Nc1ccccc1,u,-69.5,n,n,n
CN(CC(=O)Nc1ccc(Cl)c(C(F)(F)F)c1)C(=O)Cc1cccs1,n,u,n,n,n
O=c1cc(CNc2cc(C(F)(F)F)cc(C(F)(F)F)c2)nc2sccn12,26µM,-71,u,23µM,u
Cc1ccc2[nH]c(=O)c(CN(Cc3ccccc3)Cc3nnnn3Cc3ccccc3)cc2c1,n,x,x,n,x
COc1c(F)c(F)c(C(=O)O)c(Nc2ccc(C)cc2C)c1F,n,n,n,u,n
CCC(=O)N1c2ccccc2CC1C(=O)NCc1cccc(C)c1 (configuration not stated),n,x,x,n,x
CCN1CCN(CCNC(=O)CCc2c(C)c3c(C)nn(-c4ccccc4)c3n(C)c2=O)CC1,n,-61,u,n,u
CCN(C[C@H]1N[C@@](CC)(C(=O)OC)[C@H]2C(=O)N(Cc3ccccc3)C(=O)[C@@H]12)C(=O)NC(C)C,n,n,n,n,n
COCCCn1c(O)c(/C=C2\N=C(C#N)C(=Nc3ccc(C)cc3)O2)sc1=S,u,-82,u,u,u
CCCC(O)(c1ccc(CC)cc1)C(CN1CCOCC1)c1ccccc1 (configuration not stated),u,u,32.6µM,u,20.6µM
COCCNC(=O)c1sc2ncn(CC(=O)Nc3ccc(C)c(Cl)c3)c(=O)c2c1C,n,n,n,n,n
COCCn1c(=S)[nH]c2cc(C(=O)NCCc3ccccc3)ccc2c1=O,n,n,n,n,n
c1nc(N2CCCCCC2)c2[nH]cnc2n1,23µM,n,n,n,n
O=C(c1cc(F)ccc1F)C1CCCN(C(=O)CCN2CCCCO2)C1 (configuration not stated),n,n,n,n,n
CCN(CC)CCCN(C(=O)c1cccc(C)c1)c1nc(-c2ccc(OC)cc2)cs1,u,-50.4,n,n,u
COc1cccc(OC)c1C(=O)Nc1cccc(-n2cnnn2)c1,n,n,n,n,n
CC(Sc1nnnn1C1CCCC1)C(=O)Nc1cccc(S(=O)(=O)N2CCOCC2)c1 (configuration not stated),u,n,n,n,n
CCOc1ccc2c(c1)c(N=O)c(O)n2C,n,-64,n,n,n
CCOc1ccccc1N1CCN(C(=O)c2cc3c(C)cc(C)cc3[nH]2)CC1,23µM,u,u,18µM,u
COC(=O)c1c(NC(=O)c2ccc(S(=O)(=O)N3CC(C)OC(C)C3)cc2)sc2c1CCN(C)C2 (configuration not stated),n,n,n,n,n
SMILES,KB-V1 cytotox,IL-1B inflam inh,HT1080-NT tox,KB-3-1 cytotox,HT1080 IDH1KD tx
O=C(CCc1ccccc1)Nc1ccc(F)c([N+](=O)[O-])c1,n,-94,n,n,n
O=C1C=CC(=Nc2ccc(F)cc2)O1,u,-51.2,u,n,u
Cc1sc2ncnc(NCC3COc4ccccc4O3)c2c1C (configuration not stated),n,n,n,n,u
COC(=O)c1cccc(CSc2nc(-c3ccccc3)c(C#N)c(=O)[nH]2)c1,n,n,n,n,n
CC(C)Oc1ccc(C(CC(=O)O)NC(=O)Cc2ccccc2)cc1 (configuration not stated),n,n,n,n,n
COc1ccc(S(=O)(=O)NCCC(=O)Nc2ccc(C)cc2)cc1,u,n,n,n,n
Cc1ccc(NC(=O)N2CCC(C(=O)c3ccc(F)cc3)CC2)cc1,23.1µM,n,n,n,n
CN(c1ccc(OCCOc2ccccc2Cl)cc1)S(=O)(=O)c1ccccc1,16µM,n,n,n,n
O=C(N/N=C/c1cn(-c2ccccc2)nc1-c1cccs1)c1ccncc1,n,n,n,n,n
COc1ccccc1OCCn1c(-c2ccc(Br)cc2)nc2ccccc2c1=O,n,x,x,n,x
COc1cc(C(=O)N2CCN(c3cc(Cl)ccc3Cl)CC2)cc(OC)c1OC,u,n,1.3µM,0.33µM,0.65µM
Cn1c(SCC(=O)N2CCCC2)nc2ccccc21,n,n,n,n,n
Cc1nnc(N/N=C/c2ccc(Br)cc2)n1N,n,n,u,n,23µM
O=C(NCC(=O)N1CC=C(c2ccccc2)CC1)c1ccccc1Br,u,n,n,u,n
Cn1c(=O)cc(SCC(=O)NCc2ccc(F)cc2)c2ccc(Cl)cc21,n,x,x,n,x
CC(C)[n+]1ccn(C2=C([O-])c3ccccc3C(=O)/C2=N\S(=O)(=O)c2ccccc2)c1,n,x,23µM,u,23µM
O=C(Nc1ccc(F)cc1)c1nc(S(=O)(=O)Cc2ccccc2)ncc1Cl,u,-95.0,23.1µM,5.17µM,14.6µM
CCOc1ccccc1OCCCC(=O)NNC(=O)c1cc(C)oc1C,n,u,n,n,n
O=c1cc(N2CCCCC2)c(-c2ccccc2)nn1Cc1c(Cl)cccc1Cl,u,-67,18µM,u,16µM
CCCCOC(=O)Nc1ccccc1C(=O)N1CCCC1,13µM,n,n,n,n
Cc1cc(C)cc(-n2ncc3c2CCCC3NC(=O)c2cc(C)oc2C)c1 (configuration not stated),u,n,n,n,n
Cc1cccc(NC(=S)N2CCN(C(=O)c3ccco3)CC2)c1C,u,n,n,n,n
CC(/C=C1\SC(=S)N(CCC(=O)Nc2ccc(O)cc2)C1=O)=C\c1ccccc1,n,-53,n,u,u
CC1OC(C2CCCCC2)Cc2[nH]c(=S)[nH]c(=O)c21 (configuration not stated),u,n,n,n,n
CCOC(=O)c1nc(S(C)(=O)=O)ncc1Cl,n,-98,8.9µM,n,6.3µM

# Screens deposited in PubChem BioAssay by National Center for Advancing Translational Sciences (NCATS).
